# Assay results from PubChem BioAssay (NCI).
# Compounds without any hit were thinned out: in the full panel of roughly 79,000, 15% have a hit. A number with no mark means an inactive call. Activity calls are given as the source filed them. Rule as the data show it: active = growth inhibition above about 70%; inactive = the rest. Where a SMILES comes first, the peptide text is derived from it. [ ]: non-standard residue; d: D form. The star is where a group is joined. ξ: configuration not given here. ξF = NC(Cc1ccccc1)C(=O)O; Cbz = O=C(OCc1ccccc1)*; Aib = CC(C)(N)C(=O)O
# Assay: NCI Yeast Anticancer Drug Screen. Data for the rad50 strain (AID 155);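 also: 0% = growth of vehicle-only cultures of the same strain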
# Conditions: S. cerevisiae rad50 strain growth inhibition, stronger effect = higher value; at 50.0 µM unless noted
# How it was run: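 Genetically altered yeast (DNA repair pathway); compound treatment; growth inhibition vs vehicle ctrl.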
row,SMILES,growth inhibition
1,CCOC(=O)[C@]12C3C=CC(C3)C1C(=O)C1OC12 (stereo not given in full),-29%
2,Cc1nnc(N)nc1C,33%
3,Nc1nc2ncc(COc3ccc(C(=O)O)cc3)nc2c(=O)[nH]1,18.8%
4,COc1ccc(CCC(=O)c2ccc(N)cc2)cc1,-22.1%
5,CC1CCC(C(=O)O)(C(Br)C(=O)O)CC1 (stereo not given),-14.5%
6,CCCC1([N+](=O)[O-])c2ccccc2-c2ccc([N+](=O)[O-])cc21 (stereo not given),20.4%
7,CCN(CC)OC(=O)/C=C/c1ccccc1,2.05%
8,Cc1ccc(O)c(C=NCCN=Cc2cc(C)ccc2O)c1.[Cu+2],1.9%
9,O=C1c2ccccc2C(=O)N1/N=[N+](\[O-])c1ccccc1,3.55%
10,Cc1cc(C)c([N+](=O)[O-])cc1N,20.9%
11,Cc1[nH]c(N)nc(=S)c1CCCNc1ccccc1,6.45%
12,CN(C)C(=S)/N=c1\ssc(=S)n1Cc1cccnc1,-20.6%
13,ClC(Cl)CN(Cc1ccccc1)c1ncc[nH]1,22.5%
14,CC(C)(C)NC(=O)Nc1ccc2ccccc2c1,-7.7%
15,COc1cc2ccc(Cc3nccc4cc(OC)c(OC)cc34)cc2cc1OC,98.4% (active)
16,CC(=O)Nc1cc(S(=O)(=O)O)cc2cc(S(=O)(=O)O)cc(O)c12,-20.9%
17,CC(=O)OC1COC(N2C(=O)C(=O)c3c(C)cc(Cl)nc32)C(OC(C)=O)C1OC(C)=O (stereo not given),-22.6%
18,O=C(CC(CC(=O)C(c1ccccc1)c1ccccc1)c1ccccc1)C(c1ccccc1)c1ccccc1,45.9%
19,Cc1cnc(N)cn1 (tested in a mixture with another compound),-0.05%
20,Cc1ccc(S(=O)(=O)CCN2CCN(C)CC2)cc1,8.6%

row,SMILES,growth inhibition
1,Cc1nc(C(N)=S)sc1C(=O)C/C(=N/N)C(=O)Nc1ccc(Cl)cc1,2.05%
2,CC(=O)NNC(=O)C(N)Cc1ccc(O)cc1 (stereo not given),13.5%
3,CN(CCO)CCCC1COc2ccccc2O1 (stereo not given),-31.6%
4,CC(=O)N1C(Nc2cnc3ccccc3c2)CCN1c1ccccc1 (stereo not given),-31.4%
5,CC(C)C1CCC2C(CCC3C(C)(C(=O)O)CCCC23C)C1 (stereo not given),-2.35%
6,COC(=O)C(C)(C)NC(=O)C(Cc1ccccc1)NC(=O)C(C)(C)NC(=O)OCc1ccccc1 (stereo not given) (Cbz-[Aib]-[ξF]-[Aib]-OMe),18.9%
7,COc1ccc(CCNS(=O)(=O)c2c(C)c(C)c(C)c(C)c2C)cc1OC,-2.2%
8,COc1ccc(/C=C2\C(=O)Nc3ccccc32)cc1OC,-3.4%
9,CCCCCC(Br)C(Br)CC(Br)C(Br)CC(Br)C(Br)CCCCC(=O)O (stereo not given),11.2%
10,Nc1cc(S(=O)(=O)O)c(O)c2c1C(=O)c1c(O)c(S(=O)(=O)O)cc(N)c1C2=O,-17.6%
11,N#CC(C(=S)Nc1ccccc1)=C1Nc2ccccc2N1,7.2%
12,N#CCc1nc(-c2cc3ccc(O)cc3oc2=O)cs1,19.1%
13,CN1C(=O)/C(=C2\SC(=O)N(CN3CCOCC3)C2=O)c2ccccc21,-6.1%
14,O=c1n(-c2ccccc2)c(=O)n(-c2ccccc2)c(=O)n1-c1ccccc1,-2.2%
15,COc1ccc(C(OC(=O)Oc2ccccc2)c2ccccc2)cc1 (stereo not given),-9.1%
16,O=C(O)CS(=O)c1ccc2c3c(cccc13)C(=O)c1ccccc1-2 (stereo not given),14.7%
17,O=C(CCl)NNC1=Nc2ccc(Cl)cc2SC1,-2.2%
18,Clc1ccc(C2ON=C(c3ccccc3)N2C23CC4CC(CC(C4)C2)C3)cc1Cl (stereo not given),5.65%
19,O=C(NC(NC(=O)c1ccccc1)c1ccccc1)c1ccccc1,2.1%
20,C1COC2(OC1)OCCCO2,-14.8%

# Assay: NCI Yeast Anticancer Drug Screen. Data for the mec2-1 strain (AID 157)
# Conditions: S. cerevisiae mec2-1 strain, stronger effect = higher value; at 50.0 µM unless noted
# How it was run: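 Yeast mec2-1 mutant treated with compound. Readout: growth inhibition vs vehicle controls.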
row,SMILES,growth inhibition
1,CCOC(=O)[C@]12C3C=CC(C3)C1C(=O)C1OC12 (stereo not given in full),-26.8%
2,Cc1nnc(N)nc1C,9.5%
3,Nc1nc2ncc(COc3ccc(C(=O)O)cc3)nc2c(=O)[nH]1,3.2%
4,COc1ccc(CCC(=O)c2ccc(N)cc2)cc1,-16.4%
5,CC1CCC(C(=O)O)(C(Br)C(=O)O)CC1 (stereo not given),-12.7%
6,CCCC1([N+](=O)[O-])c2ccccc2-c2ccc([N+](=O)[O-])cc21 (stereo not given),7.9%
7,CCN(CC)OC(=O)/C=C/c1ccccc1,5.5%
8,Cc1ccc(O)c(C=NCCN=Cc2cc(C)ccc2O)c1.[Cu+2],5.25%
9,O=C1c2ccccc2C(=O)N1/N=[N+](\[O-])c1ccccc1,0.3%
10,Cc1cc(C)c([N+](=O)[O-])cc1N,15.1%
11,Cc1[nH]c(N)nc(=S)c1CCCNc1ccccc1,2.1%
12,CN(C)C(=S)/N=c1\ssc(=S)n1Cc1cccnc1,-14.4%
13,ClC(Cl)CN(Cc1ccccc1)c1ncc[nH]1,6.25%
14,CC(C)(C)NC(=O)Nc1ccc2ccccc2c1,3.95%
15,COc1cc2ccc(Cc3nccc4cc(OC)c(OC)cc34)cc2cc1OC,98.5% (active)
16,CC(=O)Nc1cc(S(=O)(=O)O)cc2cc(S(=O)(=O)O)cc(O)c12,-13.3%
17,CC(=O)OC1COC(N2C(=O)C(=O)c3c(C)cc(Cl)nc32)C(OC(C)=O)C1OC(C)=O (stereo not given),-15.7%
18,O=C(CC(CC(=O)C(c1ccccc1)c1ccccc1)c1ccccc1)C(c1ccccc1)c1ccccc1,18%
19,Cc1cnc(N)cn1 (tested in a mixture with another compound),-6%
20,Cc1ccc(S(=O)(=O)CCN2CCN(C)CC2)cc1,-9.25%

row,SMILES,growth inhibition
1,Cc1nc(C(N)=S)sc1C(=O)C/C(=N/N)C(=O)Nc1ccc(Cl)cc1,-8.55%
2,CC(=O)NNC(=O)C(N)Cc1ccc(O)cc1 (stereo not given),23.1%
3,CN(CCO)CCCC1COc2ccccc2O1 (stereo not given),-39.1%
4,CC(=O)N1C(Nc2cnc3ccccc3c2)CCN1c1ccccc1 (stereo not given),-48.6%
5,CC(C)C1CCC2C(CCC3C(C)(C(=O)O)CCCC23C)C1 (stereo not given),14.1%
6,COC(=O)C(C)(C)NC(=O)C(Cc1ccccc1)NC(=O)C(C)(C)NC(=O)OCc1ccccc1 (stereo not given) (Cbz-[Aib]-[ξF]-[Aib]-OMe),4.8%
7,COc1ccc(CCNS(=O)(=O)c2c(C)c(C)c(C)c(C)c2C)cc1OC,-20.6%
8,COc1ccc(/C=C2\C(=O)Nc3ccccc32)cc1OC,5.45%
9,CCCCCC(Br)C(Br)CC(Br)C(Br)CC(Br)C(Br)CCCCC(=O)O (stereo not given),-5.8%
10,Nc1cc(S(=O)(=O)O)c(O)c2c1C(=O)c1c(O)c(S(=O)(=O)O)cc(N)c1C2=O,-1.75%
11,N#CC(C(=S)Nc1ccccc1)=C1Nc2ccccc2N1,-36.2%
12,N#CCc1nc(-c2cc3ccc(O)cc3oc2=O)cs1,8.45%
13,CN1C(=O)/C(=C2\SC(=O)N(CN3CCOCC3)C2=O)c2ccccc21,-32.9%
14,O=c1n(-c2ccccc2)c(=O)n(-c2ccccc2)c(=O)n1-c1ccccc1,-13.2%
15,COc1ccc(C(OC(=O)Oc2ccccc2)c2ccccc2)cc1 (stereo not given),6.55%
16,O=C(O)CS(=O)c1ccc2c3c(cccc13)C(=O)c1ccccc1-2 (stereo not given),-12.5%
17,O=C(CCl)NNC1=Nc2ccc(Cl)cc2SC1,-3.65%
18,Clc1ccc(C2ON=C(c3ccccc3)N2C23CC4CC(CC(C4)C2)C3)cc1Cl (stereo not given),-17.6%
19,O=C(NC(NC(=O)c1ccccc1)c1ccccc1)c1ccccc1,-9.2%
20,C1COC2(OC1)OCCCO2,1.35%
